For 40 molecules, Potency and activity change, negative = cytotoxicity results are on record in PubChem BioAssay (Tox21).

Inconclusive results are not listed. Where a call stands in place of a potency, no number is given. Activity calls are given as the source filed them. Calls come from the whole dose curve; as a rule, active = well fitted cell-killing curve with a large enough effect in the repeat runs; inconclusive = weak or mixed curves, or effect the other way; inactive = flat fitted curve, though single readings scatter.

A short description of this assay: qHTS RealTime-Glo MT Cell Viability Assay in HEK293 cells - 8 hour (AID 1224887). Note: top concentration of the series differs between compounds; nearly all actives have a fitted effect of over 50% in size. The settings on record: RealTime-Glo luminescence; series mostly up to 76.8 µM. The source says:
U.S. Tox21 Program National Center for Advancing Translational Sciences [NCATS] NIH Chemical Genomics Center [NCGC] U.S. Environmental Protection Agency [EPA] National Institutes of Environmental Health Sciences [NIEHS] National Toxicology Program [NTP] U.S. Food and Drug Administration [FDA] Tox21 Assay Overview: Measure of cell viability is critical in the cell-base assay. Analysis of cell viability is necessary for the characterization of cell responses to cytotoxic drugs and environmental stress. A RealTime-Glo MT Cell Viability Assay to monitor cell viability in real time of continues cell culture during 40 hours of compound treatment was used to screen Tox21 10K library compounds in Hek293 cells. The RealTime-Glo MT Cell Viability Assay is a nonlytic, homogeneous, bioluminescent method to measure cell viability in real time using a simple, plate-based method. The assay involves adding NanoLuc luciferase and a cell-permeant prosubstrate to cells in culture. Viable cells reduce the proprietary prosubstrate to generate a substrate for NanoLuc luciferase. This substrate diffuses from cells into the surrounding culture medium, where it is rapidly used by the NanoLuc Enzyme to produce a luminescent signal. The signal correlates with the number of viable cells, making the assay well suited for cytotoxicity studies.
Tox21 Assay Protocol Summary: The mixture of Hek293 cell suspension and reagents were dispensed at 600cells/6 ul/well in 1536-well tissue culture treated black solid bottom plates using a Multidrop dispenser. After the assay plates were incubated at a 37 C/5% CO2 incubator for 5 hours, 23 nL of compounds dissolved in DMSO, positive and negative controls was transferred to the assay plate by a pintool work station. The plates were incubated at 37 C for 40 hours. The luminescence intensity were measured at 0h, 8h, 16h, 24h, 32h and 40h time points using ViewLux plate reader during compound treatment.
Consider `Cl/C(=C\n1cncn1)c1ccc(Cl)cc1Cl`, for which the Potency result is “inactive”.

With `CN1CCC(=C2c3ccccc3C=Cc3ccccc32)CC1`, the Potency entry is “inactive”.

On to `Cc1ccc(C(=O)C(C)CN2CCCCC2)cc1` (stereo not given), for which the Potency result is “inactive”.

For `N#CCCNCCC#N`, the Potency entry is “inactive”.

`CC(C)c1cccc(C(C)C)c1NC(=O)NS(=O)(=O)c1cc(C(C)(C)O)co1`: the Potency entry is “inactive”.

Consider `Nc1cnn([C@@H]2O[C@H](CO)[C@@H](O)[C@H]2O)c(=O)n1`, for which the Potency entry is “inactive”.

As for `CC1(C)[C@H]2CC[C@]1(C)[C@H](O)C2`, the Potency result was “inactive”.

On to `CC(O)C1CCCCC1` (stereo not given), for which the Potency result was “inactive”.

`Oc1ccc2c(c1)OCO2`: the Potency result is “inactive”.

Take `CCCCCCCCCO`: the Potency entry is “inactive”.

As to `CCCC[C@H]1CN(CC2CCOCC2)C(=O)OC12CCN(C1(C)CCN(C(=O)c3c(C)ncnc3C)CC1)CC2`, the Potency entry is “inactive”.

Regarding `O=C(c1ccccc1)c1ccc2n1CCC2C(=O)O` (stereo not given), the Potency result was “inactive”.

Take `CC(C)NCC(O)COc1ccc(CC(N)=O)cc1` (stereo not given): the Potency result was “inactive”.

Consider `O=[N+]([O-])c1cccc(Cl)c1Cl`, for which the Potency result was “inactive”.

Regarding `NCCCOCCOCCOCCCN`, the Potency result was “inactive”.

`CC(CN)CCCN` (stereo not given): the Potency result was “inactive”.

`CCOC(=O)CC(=O)c1cc(F)c(Cl)nc1Cl`: the Potency result is “inactive”.

On to `CCCCCCCCCCCCCCCC(=O)OC/C=C(C)/C=C/C=C(C)/C=C/C1=C(C)CCCC1(C)C`, for which the Potency result is “inactive”.

As for `O=C(O)Cc1sc(-c2ccccc2)nc1-c1ccc(Cl)cc1`, the Potency entry is “inactive”.

With `Oc1ccc(C(O)CNCCCCCCNCC(O)c2ccc(O)c(O)c2)cc1O` (stereo not given), the Potency result is “inactive”.

Take `CN1CCC[C@@H]1c1cccnc1`: the Potency result was “inactive”.

With `COC(=O)C(C)=O`, the Potency result was “inactive”.

Turning to `CN(C)CC/C=C1\c2ccccc2COc2ccccc21`, the Potency result is “inactive”.

Take `CNCC[C@@H](Oc1ccccc1C)c1ccccc1`: the Potency entry was “inactive”.

Regarding `CCCCCC(CO)CCC` (stereo not given), the Potency result was “inactive”.

On to `C=C(C)C(=O)OCCOc1ccccc1`, for which the Potency result was “inactive”.

On to `CCN(CC)CCOc1ccc2c(c1)C(=O)c1cc(OCCN(CC)CC)ccc1-2`, for which the Potency result is “inactive”.

As to `NC1CCN(c2nc3c(cc2F)c(=O)c(C(=O)O)cn3-c2ccc(F)cc2F)C1` (stereo not given), the Potency result was “inactive”.

Turning to `O=C(C(=O)c1ccc(Br)cc1)c1ccc(Br)cc1`, the activity change, negative = cytotoxicity is 2.33% [at 15.8 µM] (inactive).

In the case of `CN(C)CCCNCCCN`, the Potency result was “inactive”.

Turning to `CC(C)CCCC(C)CCO` (stereo not given), the Potency result was “inactive”.

Regarding `O=C(O)C1CCC(C(=O)O)CC1` (stereo not given), the Potency result was “inactive”.

As for `COc1ccc(C(C)=O)cc1`, the Potency result was “inactive”.

On to `Cc1cccc(C(C)(C)C)c1O`, for which the Potency entry was “inactive”.

On to `COC(Cc1ccccc1)OC`, for which the Potency result is “inactive”.

Take `CC(C)c1ccc2c(C(C)C)cc(C(C)C)c(S(=O)(=O)O)c2c1`: the Potency result is “inactive”.

For `CCCCOC(=O)c1ccccc1C(=O)OCC(CC)CCCC` (stereo not given), the Potency entry was “inactive”.

On to `CCCCc1cc2ccccc2c(OCCN(C)C)n1`, for which the Potency entry is “inactive”.

On to `OC(CCN1CCCCC1)(c1ccccc1)C1CCCCC1` (stereo not given), for which the Potency entry is “inactive”.

For `CC[C@H](C)[C@H](N)C(=O)O`, the Potency result is “inactive”.
